Data taken from the supplement of paper PMC7366291.
Where a name gives a salt, the structure may show the parent alone. ± gives the standard deviation of the averaged measurements.

test system: Danio rerio Tg(wt1b:EGFP) embryo, pronephros; experiment: glomerular width (mean of left and right), fold change vs DMSO control; higher = wider glomerulus; details: 25 µM; exposure: 24-48 hpf
Summary of the method: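 Every feature is expressed as a fold change relative to the averaged DMSO-treated embryos of the same day. The exposure ran from 24 to 48 hpf at 28.5°C, with dechorionated Tg(wt1b:EGFP) zebrafish embryos in HEPES-buffered E3 containing 0.003% PTU, 0.5% DMSO and 25 μM compound. Dorsal pronephros images taken in agarose-filled 96-well plates were reduced to maximum projections, on which 16 reference points were set by hand in Fiji for a macro to compute distances and angles. Values more than 2 SD from the feature mean were not used.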

Point of comparison: `CCN1CCC[C@H]1CNC(=O)c1c(O)c(Cl)cc(Cl)c1OC` [Raclopride], glomerular width 0.903 ± 0.033. Against it:
- CC(C)Nc1cccnc1N1CCN(C(=O)c2cc3cc(NS(C)(=O)=O)ccc3[nH]2)CC1 [Delavirdine] — higher, 1.16 ± 0.017
- O=C(C1CCCCC1)N1CC(=O)N2CCc3ccccc3C2C1 (stereo not given) [Praziquantel] — higher, 1 ± 0.052
- Nc1cc(N2CCCCC2)nc(N)[n+]1[O-] [Minoxidil] — higher, 1.05 ± 0.053
- CC(NCCC(c1ccccc1)c1ccccc1)c1ccccc1 (stereo not given) [Fendiline hydrochloride] — higher, 0.995 ± 0.018
- C=CCN1CCCC1CNC(=O)c1cc2nn[nH]c2cc1OC (stereo not given) [Alizapride hydrochloride] — within error, 0.924 ± 0.018
- CCOc1ccccc1OCC1CNCCO1 (stereo not given) [Viloxazine hydrochloride] — within error, 0.9002 ± 0.0018
- N=C(N)N1CCc2ccccc2C1 [Debrisoquin sulfate] — higher, 0.9804 ± 0.0064
- CC(=O)[C@H]1CC[C@H]2[C@@H]3CCC4=CC(=O)CC[C@]4(C)[C@H]3CC[C@]12C [Progesterone] — within error, 0.873 ± 0.086
- Oc1c(I)cc(Cl)c2cccnc12 [Clioquinol] — lower, 0.626 ± 0.024
- CN(C)CCN(Cc1ccccc1)c1ccccn1 [Tripelennamine hydrochloride] — within error, 0.982 ± 0.054
- CC(=O)N(CC(O)CO)c1c(I)c(C(=O)NCC(O)CO)c(I)c(C(=O)NCC(O)CO)c1I (stereo not given) [Iohexol] — within error, 0.963 ± 0.072
- Clc1ccc(C(Cn2ccnc2)OCc2c(Cl)cccc2Cl)c(Cl)c1 (stereo not given) [Isoconazole] — lower, 0.669 ± 0.052
- C=C1C[C@H]2[C@@H]3C=C(C)C4=CC(=O)CC[C@]4(C)[C@H]3CC[C@]2(C)[C@@]1(OC(C)=O)C(C)=O [Melengestrol acetate] — higher, 1.07 ± 0.039
- CC[C@H](c1ccc(O)cc1)[C@@H](CC)c1ccc(O)cc1 [Hexestrol] — within error, 0.94 ± 0.029
- Cc1cccn2c(=O)c(-c3nnn[nH]3)cnc12 [Pemirolast potassium] — within error, 0.89 ± 0.062
- CC(C)Cn1cnc2c(N)nc3ccccc3c21 [Imiquimod] — within error, 0.944 ± 0.089
- CC[N+](C)(CC)CCC[n+]1c(-c2ccccc2)c2cc(N)ccc2c2ccc(N)cc21 [Propidium iodide] — higher, 1.16 ± 0.087
- CC(C)(O/N=C(\C(=O)N[C@@H]1C(=O)N2C(C(=O)[O-])=C(C[n+]3ccccc3)CS[C@H]12)c1csc(N)n1)C(=O)O [Ceftazidime pentahydrate] — higher, 0.993 ± 0.046
- CNCCc1ccccn1 [Betahistine mesylate] — higher, 1.06 ± 0.034
- Cc1ccsc1/C=C/C1=NCCCN1C [Morantel tartrate] — higher, 1.132 ± 0.011
- COc1cc(C(=O)OCCCN2CCCN(CCCOC(=O)c3cc(OC)c(OC)c(OC)c3)CC2)cc(OC)c1OC [Dilazep dihydrochloride] — within error, 0.986 ± 0.055
- CCC(C)(C)c1ccc(CC(C)CN2C[C@@H](C)O[C@@H](C)C2)cc1 (stereo not given in full) [Amorolfine hydrochloride] — higher, 0.987 ± 0.017
- CO[C@@]1(NC(=O)CSCC#N)C(=O)N2C(C(=O)O)=C(CSc3nnnn3C)CS[C@@H]21 [Cefmetazole sodium salt] — higher, 1.004 ± 0.0038
- COc1ccc2c3c1O[C@H]1C[C@@H](O)C=C[C@@]31CCN(C)C2 [Galanthamine hydrobromide] — higher, 1.04 ± 0.0055
- CC(=O)OCC1=C(C(=O)O)N2C(=O)[C@@H](NC(=O)Cc3cccs3)[C@H]2SC1 [Cephalothin sodium salt] — within error, 0.923 ± 0.08
- COCCOC(=O)C1=C(C)NC(C)=C(C(=O)OC(C)C)C1c1cccc([N+](=O)[O-])c1 (stereo not given) [Nimodipine] — lower, 0.786 ± 0.066
- Cc1ccc(C(=O)c2ccc(CC(=O)O)n2C)cc1 [Tolmetin sodium salt dihydrate] — higher, 1.006 ± 0.0038
- Cc1noc(NS(=O)(=O)c2ccc(N)cc2)c1C [Sulfisoxazole] — higher, 1.04 ± 0.058
- OCC(O)CN1CCN(c2ccccc2)CC1 (racemic) [Dropropizine (R,S)] — higher, 1.002 ± 0.0079
- CO/N=C(\C(=O)N[C@@H]1C(=O)N2C(C(=O)O)=C(COC(N)=O)CS[C@H]12)c1ccco1 [Cefuroxime sodium salt] — higher, 0.997 ± 0.025
- c1ccc(CNc2ncnc3nc[nH]c23)cc1 [Aminopurine, 6-benzyl] — higher, 1.01 ± 0.042
- CC(C)(Oc1ccc(CCNC(=O)c2ccc(Cl)cc2)cc1)C(=O)O [Bezafibrate] — within error, 0.988 ± 0.072
- CC1=C(/C=C/C(C)=C/C=C/C(C)=C/C(=O)O)C(C)(C)CCC1 [Retinoic acid] — lower, 0.639 ± 0.044
- C[C@H]1O[C@H](O[C@H]2[C@H](O)[C@@H](O)[C@@H](O[C@H]3[C@H](O)[C@@H](O)C(O)O[C@@H]3CO)O[C@@H]2CO)[C@H](O)[C@@H](O)[C@@H]1N[C@H]1C=C(CO)[C@@H](O)[C@H](O)[C@H]1O (stereo not given in full) [Acarbose] — within error, 0.879 ± 0.1
- CCCCOc1cc(C(=O)NCCN(CC)CC)c2ccccc2n1 [Dibucaine] — higher, 0.996 ± 0.044
- C#CCN(C)Cc1ccccc1 [Pargyline hydrochloride] — higher, 1.09 ± 0.052
- CC(C)(C)NC(=O)[C@@H]1C[C@@H]2CCCC[C@@H]2CN1C[C@@H](O)[C@H](Cc1ccccc1)NC(=O)[C@H](CC(N)=O)NC(=O)c1ccc2ccccc2n1 [Saquinavir mesylate] — higher, 1.04 ± 0.085
- CC(=O)N(CC(O)CN(C(C)=O)c1c(I)c(C(=O)NCC(O)CO)c(I)c(C(=O)NCC(O)CO)c1I)c1c(I)c(C(=O)NCC(O)CO)c(I)c(C(=O)NCC(O)CO)c1I (stereo not given) [Iodixanol] — higher, 1.043 ± 0.0099
- CN1C(C(=O)Nc2ccccn2)=C(O)c2sccc2S1(=O)=O [Tenoxicam] — higher, 0.985 ± 0.022
